# Source: PubChem BioAssay (National Center for Advancing Translational Sciences (NCATS))
# Only some compounds are listed: those with a hit (about 11% of all), similar ones and a draw of the others.
# ALDH1A1 block: ALDH1A1 (human) enzyme inhibition. P00352. Purified ALDH1A1, NADH fluorescence, propionaldehyde substrate. Potency, µM (titrated, usually from 75.3 µM), for the others: at the highest dose activity, negative = inhibition, actives largely listed as inhibitors. actives 7.3% (n = 220,000);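 note: potency is the fitted concentration of half-maximal effect; plate controls were no enzyme wells and a reference inhibitor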
# HPGD block: inhibitors of human 15-hydroxyprostaglandin dehydrogenase (HPGD); P15428; purified HPGD, NADH fluorescence kinetic, PGE2 substrate; Potency, µM, for the others: at the top dose activity change, negative = inhibition, hits mostly inhibitors; actives 4.3% (n = 150,000); note: potency is the fitted concentration of half-maximal effect
# Target sequence (P15428 whole entry, looked up): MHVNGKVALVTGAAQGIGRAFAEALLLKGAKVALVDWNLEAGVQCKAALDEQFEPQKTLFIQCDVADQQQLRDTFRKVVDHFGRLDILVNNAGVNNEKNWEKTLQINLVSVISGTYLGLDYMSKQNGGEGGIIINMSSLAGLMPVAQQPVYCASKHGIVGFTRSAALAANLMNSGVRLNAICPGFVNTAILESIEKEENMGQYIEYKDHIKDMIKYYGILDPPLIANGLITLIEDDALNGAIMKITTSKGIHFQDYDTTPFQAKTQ
#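 20 nM HPGD preincubated 15 min at room temperature with compound in 50 mM Tris-HCl pH 8, 0.01% Tween 20. Started with 1 mM NAD+ and 30 uM prostaglandin E2; NADH fluorescence (360/450 nm) read 5 times over 30-s intervals, last minus first.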
# 12-hLO inh: 12-hLO (ALOX12) enzyme inhibition; P18054; purified 12-hLO, xylenol orange hydroperoxide absorbance; Potency, µM (highest dose often 57.1 µM), for inactives: top-dose activity change, negative = inhibition, hits mostly inhibitors; actives 0.12% (n = 150,000); AID 1452; active = well fitted curve in the direction sought with a large enough effect; inconclusive = small, poorly fitted or top-dose-only effect, or another doubt; inactive = no such curve, though single readings can be large; an effect the other way counts as inactive or inconclusive; note: potency is the fitted concentration of half-maximal effect; nearly all actives have a fitted effect of over 55% in size
#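 Hydroperoxide output read as Fe(III)-xylenol orange absorbance, 573-to-405 nm ratio, after 30 min reaction with 40 uM arachidonic acid. Enzyme: 150 nM purified human 12hLO, 15 min compound preincubation; 25 mM Hepes pH 7.0, room temperature.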
# IMPase cell inh: membrane-permeable compound that blocks inositol monophosphatase. CHO-M1 cells, IP1 accumulation, HTRF TR-FRET ratio. 120,000 tested, under 10 active. inhibition (IP1 accumulation), % at 46.1 µM. P97697; active = well fitted curve in the direction sought with a large enough effect in the signal ratio, not every such curve was filed as active; inconclusive = small, poorly fitted or top-dose-only effect, or a change in a side signal; inactive = no such curve, though single readings can be large or run the other way; the % refers to the signal ratio;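 note: cells stimulated with carbachol in lithium chloride buffer; plate controls were DMSO basal wells for no effect and reference inhibitor wells for full effect; higher means more IMPase inhibition seen as more IP1 and lower FRET ratio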
# Target sequence (P97697 whole entry, looked up): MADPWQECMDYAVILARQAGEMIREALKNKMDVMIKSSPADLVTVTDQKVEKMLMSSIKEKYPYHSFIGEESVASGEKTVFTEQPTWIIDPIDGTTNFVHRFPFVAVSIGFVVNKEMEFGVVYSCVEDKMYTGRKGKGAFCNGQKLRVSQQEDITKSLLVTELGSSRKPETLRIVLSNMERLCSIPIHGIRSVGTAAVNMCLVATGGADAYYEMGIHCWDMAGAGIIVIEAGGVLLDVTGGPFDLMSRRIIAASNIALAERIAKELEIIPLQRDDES
#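 Measured: the HTRF emission ratio (665/620 nm) plus the 620 nm donor channel, each fitted to the Hill equation to give AC50. Cells were CHO-M1 given compounds up to 46 uM and a 30 min carbachol stimulation at 37C.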
# PNC assembly inh: perinucleolar compartment assembly inhibition | PC3M PTB-GFP, PNC prevalence imaging, 16 h; active compounds read low | actives 3.1% (n = 140,000) | activity change (PNC), negative = inhibition, % at 10 µM;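 active = readout at or below -70, meaning at least 70% loss of cells showing the perinucleolar compartment, a nuclear body marking cancer cells; inconclusive = readout between -30 and a set limit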;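 note: plate controls were DMSO wells for no effect and camptothecin positive control wells for full effect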
#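 PC3M cells stably expressing PTB-GFP, 750–1000 cells/well, treated 16 h at 37 °C with compound (23 nl of library stock), in duplicate. After paraformaldehyde fixation and Hoechst stain, imaged at 20x; PNC prevalence scored by image analysis.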
# IMPase Li cell: cell-permeable IMPase inhibitors with lithium potentiation | CHO-M1 cells, IP1 TR-FRET (IP-One), carbachol + lithium | actives 0.35% (n = 210,000) | Potency, µM (highest dose often 59.4 µM), for the others: at the highest dose activity, negative = IMPase inhibition, usual class: inhibitors; active = well fitted curve in the direction sought with a large enough effect; inconclusive = small, poorly fitted or top-dose-only effect, or another doubt; inactive = no such curve, though single readings can be large; an effect the other way counts as inactive or inconclusive;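 note: IP1 builds up when IMPase is blocked and the TR-FRET signal falls; potency is the fitted concentration of half-maximal effect; plate controls were basal vehicle for no effect and high inhibitor control for full effect; nearly all actives have a fitted effect of over 50% in size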
#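 CHO cells stably expressing M1 receptor (2000/well) were cultured 16–30 h, then exposed to compounds with a small lithium addition for 30 min at 37C. IP1 was measured by TR-FRET competition; AC50 from Hill fits.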
# * marks the source's active call; other numbers are inactive results; ? = inconclusive; . = not tested or not shown; [ ] = dose if it differs, or a comment. Unless noted, calls come from the whole dose curve; as a rule, active = well fitted inhibition curve with a large enough effect (not every such curve was filed as active); inconclusive = small, poorly fitted or top-dose-only effect, or another doubt; inactive = no such curve, though single readings can be large or run the other way. Unless noted, % is set by controls: 0 for no effect and ±100 for the full control effect.
SMILES,ALDH1A1 block,HPGD block,12-hLO inh,IMPase cell inh,PNC assembly inh,IMPase Li cell
O=C(CC1C(=O)NCCN1CC1CCCCC1)NCc1ccc(Cl)cc1 (centres undefined),20µM*,.,.,.,.,7%
C#CCCCO/N=C1/C[C@@H](O)[C@@H](O)[C@@H]2[C@@H]3C(=O)N(Cc4ccc5c(c4)OCO5)C(=O)[C@H]3CC[C@@H]12,-3%[13.5 µM],.,.,.,.,.
CSCC[C@@H]1NC(=O)C/C=C\[C@@H](C)COC(=O)[C@H](C)COC1=O,1%[13.5 µM],.,.,.,.,.
COC(=O)N1CCC2(CCN(C(=O)Nc3ccc(OC)cc3)CC2)CC1,-7%,-3%,-4%,.,.,-13%
Cc1nc(SCn2nnc3ccccc3c2=O)nc(C)c1C,?,14µM*,-4%,0,?,-6%[38.3 µM]
Oc1cc(Cc2ccccc2)cnc1CN1CCCCC1,25µM*,25µM*,-12%,11,43,21%[38.3 µM]
CC(=O)c1ccc(Oc2ncnc3sccc23)c(CN2CCOCC2)c1,?,25µM*,3%,1,-10,1%
Oc1c(C(O)(c2ccccc2)c2ccc3ccccc3c2O)ccc2ccccc12,-6%[13.5 µM],?,-10%[11.4 µM],.,.,3%
O=C(c1cccc2ccccc12)C1CCCN(C(=O)c2ccc(N3CCOCC3)cc2)C1 (centres undefined),-2%,.,.,.,.,10%
Cc1ccc(C#N)cc1,32µM*,3%,-3%,.,.,0%
CCc1cccc(C)c1NC(=S)N(CCN(C)C)C(C)c1cccnc1 (centres undefined),10%,.,.,.,.,-1%
Cc1ccc2nc(C(F)OC(F)(F)F)[nH]c2c1 (centres undefined),0.71µM*,?,-13%,26,-16,-13%[38.3 µM]
Cc1ccccc1C1NC(=S)NC2=C1C(=O)CCC2 (centres undefined),22µM*,.,.,.,.,-6%
CCCNC(=O)c1ccc2nc(-c3ccccc3)c(-c3ccccc3)nc2c1,?,?,6%,0[1.84 µM],?,31%[38.3 µM]
O=C(C/C=N/OCc1ccccc1F)c1cnc(-c2ccc(Cl)cc2)s1,22µM*,-14%,-6%,4,-11,-16%[38.3 µM]
COC(=O)C(NC(C)=O)(Nc1ccc(Br)cn1)C(F)(F)F (centres undefined),7.1µM*,-5%,5%,6,13,8%[38.3 µM]
O=C(Nc1ccc(-c2nnc3n2CCCCC3)cc1)c1ccco1,?,8.9µM*,1%,.,-17,-5%
Cc1c(C(=O)Nc2ccccc2)cn2c(nc3ccccc32)c1C#N,?,-16%,15%,.,-80*,-15%
Cc1cccc(/C=N/n2c(-c3ccncc3)n[nH]c2=S)c1,-13%,16µM*,-1%,.,?,6%
COc1ccc(Oc2ncc3nc(CCc4ccccc4)c(=O)n(C4CC4)c3n2)cc1,?,-27%,-3%,.,.,2%
CCN(C(=O)COC(=O)/C=C/c1cccc([N+](=O)[O-])c1)c1ccccc1,14µM*,.,.,.,.,16%
COc1ccc(S(=O)(=O)N(CC(=O)Nc2cc(Cl)ccc2C)Cc2ccccc2)cc1OC,.,.,.,2,.,.
CCCN1C(=O)/C(=N\OCC(=O)NCC(F)(F)F)c2ccccc21,1.3µM*,-17%,1%,-2,45,7%
CO[C@@H]1COC(=O)C/C=C\[C@H](C)[C@H](OC)COC(=O)[C@H](C)NC(=O)C/C=C\[C@H]1C,-2%[13.5 µM],.,.,.,.,.
CCC(C)(C(=O)NC1CCCC1)N(Cc1cccs1)C(C)=O (centres undefined),2%,-9%,-1%,10,-100*,5%
SMILES,ALDH1A1 block,HPGD block,12-hLO inh,IMPase cell inh,PNC assembly inh,IMPase Li cell
O=C(O)c1ccccc1C(=O)N1CCN(c2cccc(Cl)c2)CC1,?,-8%,8%,6,?,8%
Cn1c(=O)[nH]c(=O)c2c1nc(N1CCOCC1)n2CCCSc1ncccn1,1%,-10%,-4%,2,-114*,-11%[38.3 µM]
COc1ccc(NC(=O)N2CC3(CCN(C(=O)c4ccc(OC)cc4)CC3)C2)cc1,-6%,-6%,0%,.,.,-5%
O=C(CSc1nc(-c2ccccc2)ns1)N1CCOCC1,13µM*,.,.,.,.,2%
CCN(CC)c1ccc(/C=N/n2nnnc2N)c(O)c1,?,?,-8%,15,-120*,-2%[38.3 µM]
CCc1ccc(C2=NN(S(C)(=O)=O)C(c3cccs3)C2)cc1 (centres undefined),20µM*,-30%,-11%,4,-100*,5%[38.3 µM]
O=c1oc2ccccc2c(NCc2cccc(F)c2)c1[N+](=O)[O-],25µM*,20µM*,-2%,15,202,6%
Cc1occc1C(=O)N/N=C/c1ccccn1,28µM*,.,.,.,.,2%
CN(Cc1cccs1)S(=O)(=O)c1cccs1,?,28µM*,1%,-7,?,36%[38.3 µM]
COC(=O)c1ccc(C23CC4(C2)[C@H](CN(CC2CCCCC2)[C@@H]4c2ccccc2)C3c2ccccc2)cc1 (some centres undefined),?,-16%,-2%,.,.,13%
Cc1ccc(Nc2nc(C3CC3)cs2)cc1,?,-16%,-21%,-1,-119*,11%
Cc1ccccc1OCC(=O)N(Cc1ccc(N(C)C)cc1)C1CCS(=O)(=O)C1 (centres undefined),11µM*,-3%,4%,6,-10,-1%[38.3 µM]
O=C(NCc1cccnc1)C(=O)NCC1OCCN1S(=O)(=O)c1ccc(Cl)cc1 (centres undefined),12%,-6%,2%,.,-119*,3%
Cc1cc(=O)c2c(O)c3c(O)cc(O)c4c5c(O)cc(O)c6c(O)c7c(=O)cc(C)c8c1c2c(c34)c(c65)c78,-5%,8.9µM*,?,.,.,13µM*
COc1cc(C(=O)Nc2ccc(-c3nc4ccccc4o3)c(O)c2)cc(OC)c1OC,.,.,.,0,.,.
Cc1cc2c(c(C)c1Br)C(c1ccc3c(c1)OCO3)CC(=O)O2 (centres undefined),3%,-11%,-10%[0.00818 µM],.,.,19%
Cc1cccc(N2CCN(C(c3ccc(F)cc3)c3nnc(-c4ccccc4)o3)CC2)c1C (centres undefined),.,.,.,-17,.,.
O=C(NCCN1CCCCC1)c1ccc2c(c1)OCCO2,-10%,8.9µM*,3%,4,29,2%[38.3 µM]
Cc1cccc(Cn2cnc3c(nnn3Cc3ccccc3F)c2=O)c1,-8%,16µM*,-8%,?,7,13%[38.3 µM]
O=C(O)/C=C\C(=O)Nc1ccc(N2CCN(c3ccc(F)cc3)CC2)cc1,8.9µM*,.,.,.,.,4%
CCOC(=O)C(NC(C)=O)(Nc1ccc(S(=O)(=O)Nc2cc(C)on2)cc1)C(F)(F)F (centres undefined),18%,-2%,-3%,1,-11,8%
NS(=O)(=O)c1cccc(NC(=S)NC(=O)C23CC4CC(CC(C4)C2)C3)c1,28µM*,-24%,?,.,-19,19%
CC(C)OC(=O)CSc1nnc(-c2cnccn2)n1-c1ccccc1,10%,-30%,-6%,-10,203,4%
